14-3-3 Bad inh: disrupts binding of bovine 14-3-3 zeta to phospho-Bad peptide | inhibition, % at 21.7 µM | TR-FRET 14-3-3zeta/Dy647-pBad peptide displacement, 1 h | P63103 | 220,000 tested, 0.71% active | AID 781;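 active = inhibition above about 70%, limit read from the data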;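 also: 0% = full 14-3-3 plus peptide FRET controls and 100% = background without 14-3-3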
Target sequence (P63103 whole entry, looked up): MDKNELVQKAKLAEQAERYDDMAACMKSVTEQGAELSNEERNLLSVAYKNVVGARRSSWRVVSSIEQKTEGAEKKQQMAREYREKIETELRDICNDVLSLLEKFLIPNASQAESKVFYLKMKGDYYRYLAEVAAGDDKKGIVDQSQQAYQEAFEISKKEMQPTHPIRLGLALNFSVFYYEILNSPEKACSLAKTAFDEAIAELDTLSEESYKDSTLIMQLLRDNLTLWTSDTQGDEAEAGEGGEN
HMGR II inh: E. faecalis class II HMG-CoA reductase inhibition. purified E. faecalis HMGR, NADPH absorbance 340 nm kinetic. inhibition, % at 10 µM. 190,000 tested, 0.41% active. AID 1066;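 active = inhibition above a set limit, the median over all tested compounds plus 3 SD, cut at about 9.5% in these data; inconclusive = no clear call, values can overlap the other calls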;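 also: enzyme runs in reverse so mevalonate oxidation gives rising NADPH absorbance; 0% = complete reaction with DMSO and 100% = background rate lacking mevalonate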
p47phox inh: blocks human p47phox regulatory protein of NADPH oxidases; 220,000 tested, 0.53% active; P14598; p47phox/p22phox peptide binding, fluorescence polarization, 2 h; AID 1274; inhibition, % at 24.7 µM;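 active = inhibition above about 30%, limit read from the data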;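 also: 0% = p47phox with labelled peptide and 100% = labelled peptide alone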
dFosB act-1: enhances mouse delta FosB homodimer DNA binding; P13346; purified delta FosB, TAMRA-CDK5 oligo fluorescence polarization; percent of positive-control signal above neutral wells; activation, % at 25 µM; 340,000 tested, 0.99% active; AID 493131;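 active = mean activation above about 17%, with every replicate also reaching it, limit read from the data, passing the limit was not always enough; inconclusive = only one of the two conditions met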
dFosB act-2: delta FosB (mouse) homodimer activation. shares compounds with dFosB act-1. purified delta FosB, TAMRA-CDK5 oligo fluorescence polarization; normalised: neutral wells 0, positive control 100. activation, % at 24.9 µM. 2,400 tested, under 10 active;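 active = highest replicate activation at or above 34% and every replicate reaching that threshold; inconclusive = meets only one of the two criteria; inactive = meets neither criterion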;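 also: higher polarization means more probe DNA bound by delta FosB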
* = called active by the depositor; ? = inconclusive; / = no result shown. A selection: hits, their analogues and other compounds. The true share with any hit is near 1.9%.

SMILES	14-3-3 Bad inh	HMGR II inh	p47phox inh	dFosB act-1	others
CCN1CCN(Cc2cc(Br)cc(Br)c2O)CC1	78*	-4	5	-7
COC(=O)C1=C(c2ccc(OCc3ccccc3)cc2)C[C@@H]2CC[C@H]1N2C(=O)NCc1cccc(OC)c1	/	/	/	-2
CCN(CCCl)c1cc(CN(C)C)cc(NC(=O)c2ccc(C(=O)Nc3cc(CN(C)C)cc(N(CC)CCCl)c3)cc2)c1	/	/	/	38*
O=c1c2ccccc2nc(-c2ccccc2)n1-c1ccccc1	2	/	-4	-10
CCOC(=O)N(C)c1ccc(C(O)(C(=O)OC)C(F)(F)F)cc1 (configuration not stated)	6	9	14	-8
COC(=O)c1c(C)[nH]c(C(=O)C(C)[N+]23CCN(CC2)CC3)c1C (configuration not stated)	81*	-1	-4	1
Cc1ccc(NC2=NCCCS2)c(C)c1C	0	-3	-8	2
C[N+]1=C(/C=C/Nc2ccccc2)C(C)(C)c2ccccc21	-4	1	-162	23*	dFosB act-2=?
Cc1cccc(-c2nc3ccc(C(=O)N4CCC5(CC4)OCCO5)cc3nc2-c2cccc(C)c2)c1	/	/	/	-10
CCOc1ccc(C2CC(c3c(O)n(C)c(=O)n(C)c3=O)=NN2)cc1 (configuration not stated)	-12	/	61*	-2
Clc1ccc(CSC(Cn2ccnc2)c2ccc(Cl)cc2Cl)cc1 (configuration not stated)	-22	11*	3	-4
CN(C)C(=O)O/N=C(\N)COc1ccc(C(C)(C)C)cc1	-7	/	-6	0
NC(N)=Nc1ccc2[nH]c3c(c2c1)C[C@@]1(O)[C@H]2Cc4ccc(O)c5c4[C@@]1(CCN2CC1CC1)C3O5 (some centres not stated)	/	/	/	45*	dFosB act-2=5
Fc1ccc2c(c1)nnn2C1CCN(Cc2nnnn2CCc2ccccc2)CC1	76*	-1	-4	-8
CN1/C(=C\C=C\C2=[N+](C)c3ccc4ccccc4c3C2(C)C)C(C)(C)c2ccccc21	-106	5	-249	/
Cc1ccc(-n2c(O)c(/C=N/Nc3ccccc3)c(=O)[nH]c2=O)cc1C	-11	/	40*	/
Cn1c(O)c(C2=NNC(c3ccc(Cl)cc3)C2)c(=O)n(C)c1=O (configuration not stated)	-10	/	5	-6
c1cncc(C2CCCCN2Cc2ccc3c(c2)OCO3)c1 (configuration not stated)	71*	-4	-17	5
c1ccc(-c2nc(N3CCOCC3)s[n+]2-c2ccccc2)cc1	24	0	41*	-1
CCCCCn1c(=O)c(C(=O)Nc2ccccc2S(N)(=O)=O)c(O)c2ccccc21	0	-1	4	63*	dFosB act-2=?
O=c1c2ccccc2[se]n1-c1ccccc1	28	1	85*	4
CCN(CC)C(=O)c1ccc(NC(=O)c2cccc(C(F)(F)F)c2)cc1	-11	-5	-9	-2
COc1ccc(CN2CC=C(c3ccc(F)cc3)CC2)cc1Br	/	/	/	-1
CN1CCC(N2CC3CC(C2)c2cccc(=O)n2C3)CC1 (configuration not stated)	26	-6	-1	1
COC(=O)C1=C(c2ccc(F)cc2OCc2ccccc2)C[C@@H]2CC[C@H]1N2C(=O)N1CCC(C)CC1	/	/	/	-8
SMILES	14-3-3 Bad inh	HMGR II inh	p47phox inh	dFosB act-1	others
Clc1ccc(COC(Cn2ccnc2)c2ccc(Cl)cc2Cl)cc1 (configuration not stated)	-7	6	5	-8
CCCCn1c(=O)c(C(=O)Nc2ccccc2S(N)(=O)=O)c(O)c2ccccc21	-8	-9	11	-12
O=C(/C=C/c1c[nH]c2ccccc12)c1c(O)n(CCc2ccccc2)c(=O)[nH]c1=O	3	/	-256	22*	dFosB act-2=?
CCN(CC)c1ccc(CN2CC=C(c3ccc(F)cc3)CC2)cc1	77*	-3	-11	-4
CN1CCN(C(=O)COc2ccc(S(=O)(=O)NCc3ccccc3)cc2Cl)CC1	75*	0	-3	1
COc1ccc(N/N=C/c2c(O)n(-c3ccc(C)c(C)c3)c(=O)[nH]c2=O)cc1	0	5	-3	-6
O=C(O)CCC(=O)NCCC1=c2ccccc2=N/C1=C\c1c(O)n(Cc2ccc(F)cc2)c(=S)[nH]c1=O	75*	/	-238	-2
C[N+]1(C)CCC(OC(=O)C(c2ccccc2)c2ccccc2)CC1	/	/	/	2
CCN1CCN(Cc2cc(Br)ccc2O)CC1	41	0	-187	2

From PubChem BioAssay
